Assay results reported in PubChem BioAssay AID1159580 (chemical genetic matrix, 2015).
Out of some 5,500 compounds screened, about 2,000 (36%) were called active. Inconclusive results (about 18%) are left out. Rule as the data show it: active = normalized growth mostly below about 0.91 (no sharp cut-off); inconclusive = no clear call, values can overlap the other calls; inactive = mostly above about 0.92. The list shows a part of the results.

Assay: chemical genetic growth profiling, strain panel (AID 1159580);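 also: tested at 20 µM; growth read once vehicle control cultures reached saturation at 30 °C; 1 = growth at the plate median or of vehicle wells; lower values mean less growth of the strain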
Conditions: growth OD

Measured: normalized growth

NCCCN
inactive: S. cerevisiae deletion strains, locus YJR066W, strain TOR1, stronger effect = lower value 0.933 | S. cerevisiae deletion strains, locus YKL009W, strain mrt4, stronger effect = lower value 1.02 | S. cerevisiae deletion strains, locus YKL068W, stronger effect = lower value 0.985 | S. cerevisiae deletion strains, locus YKL085W, strain MDH1 (second series), stronger effect = lower value 0.984 | S. cerevisiae deletion strains, locus YKL085W, strain MDH1, stronger effect = lower value 0.984 | S. cerevisiae deletion strains, locus YKL160W, strain elf1, stronger effect = lower value 1.02 | S. cerevisiae deletion strains, locus YKL190W, strain CNB1, stronger effect = lower value 0.999 | S. cerevisiae deletion strains, locus YKR001C, strain vps1, stronger effect = lower value 1.01 | S. cerevisiae deletion strains, locus YKR026C, strain gcn3, stronger effect = lower value 0.986 | S. cerevisiae deletion strains, locus YKR091W, strain srl3, stronger effect = lower value 0.998 | S. cerevisiae deletion strains, locus YLL001W, strain dnm1, stronger effect = lower value 1 | S. cerevisiae deletion strains, locus YLL026W, stronger effect = lower value 0.988 | S. cerevisiae deletion strains, locus YLL041C, strain sdh2, stronger effect = lower value 0.987 | S. cerevisiae deletion strains, locus YLR027C, strain aat2, stronger effect = lower value 1 | S. cerevisiae deletion strains, locus YLR039C, strain RIC1, stronger effect = lower value 1.09 | S. cerevisiae deletion strains, locus YLR058C, strain SHM2, stronger effect = lower value 1 | S. cerevisiae deletion strains, locus YLR102C, strain apc9, stronger effect = lower value 0.988 | S. cerevisiae deletion strains, locus YLR113W, strain HOG1, stronger effect = lower value 1.05 | S. cerevisiae deletion strains, locus YLR221C, strain rsa3, stronger effect = lower value 0.959 | S. cerevisiae deletion strains, locus YLR258W, strain gsy2, stronger effect = lower value 0.992 | S. cerevisiae deletion strains, locus YLR262C, strain YPT6 (second series), stronger effect = lower value 1.02 | S. cerevisiae deletion strains, locus YLR262C, strain YPT6, stronger effect = lower value 1.14 | S. cerevisiae deletion strains, locus YLR268W, strain sec22, stronger effect = lower value 0.979 | S. cerevisiae deletion strains, locus YLR320W, strain mms22, stronger effect = lower value 0.983 | S. cerevisiae deletion strains, locus YLR330W, strain CHS5, stronger effect = lower value 0.993 | S. cerevisiae deletion strains, locus YLR342W, strain FKS1 (second series), stronger effect = lower value 1.02 | S. cerevisiae deletion strains, locus YLR342W, strain FKS1, stronger effect = lower value 0.994 | S. cerevisiae deletion strains, locus YLR357W, strain rsc2, stronger effect = lower value 0.978 | S. cerevisiae deletion strains, locus YLR370C, strain arc18, stronger effect = lower value 0.967 | S. cerevisiae deletion strains, locus YLR371W, strain rom2, stronger effect = lower value 0.961 | S. cerevisiae deletion strains, locus YLR384C, strain iki3, stronger effect = lower value 0.993 | S. cerevisiae deletion strains, locus YLR418C, strain cdc73, stronger effect = lower value 1.03 | S. cerevisiae deletion strains, locus YML016C, strain PPZ1, stronger effect = lower value 0.994 | S. cerevisiae deletion strains, locus YML032C, strain rad52, stronger effect = lower value 1.02 | S. cerevisiae deletion strains, locus YML120C, strain ndi1, stronger effect = lower value 0.992 | S. cerevisiae deletion strains, locus YML124C, strain tub3, stronger effect = lower value 0.99 | S. cerevisiae deletion strains, locus YMR058W, strain fet3, stronger effect = lower value 0.994 | S. cerevisiae deletion strains, locus YMR078C, strain ctf18, stronger effect = lower value 0.972 | S. cerevisiae deletion strains, locus YMR125W, strain sto1, stronger effect = lower value 0.97 | S. cerevisiae deletion strains, locus YMR129W, stronger effect = lower value 0.991 | S. cerevisiae deletion strains, locus YMR205C, strain PFK2, stronger effect = lower value 1.02 | S. cerevisiae deletion strains, locus YMR223W, strain ubp8, stronger effect = lower value 1.01 | S. cerevisiae deletion strains, locus YMR231W, strain pep5, stronger effect = lower value 0.946 | S. cerevisiae deletion strains, locus YMR307W, strain GAS1, stronger effect = lower value 1.1 | S. cerevisiae deletion strains, locus YNL067W, strain RPL9B, stronger effect = lower value 1.01 | S. cerevisiae deletion strains, locus YNL071W, strain lat1, stronger effect = lower value 0.985 | S. cerevisiae deletion strains, locus YNL183C, strain NPR1, stronger effect = lower value 0.969 | S. cerevisiae deletion strains, locus YNL209W, strain ssb2, stronger effect = lower value 0.993 | S. cerevisiae deletion strains, locus YNL233W, strain BNI4, stronger effect = lower value 1.01 | S. cerevisiae deletion strains, locus YNL248C, strain rpa49, stronger effect = lower value 0.993 | S. cerevisiae deletion strains, locus YNL250W, strain rad50, stronger effect = lower value 0.979 | S. cerevisiae deletion strains, locus YNL271C, strain bni1, stronger effect = lower value 0.99 | S. cerevisiae deletion strains, locus YNL298W, strain CLA4, stronger effect = lower value 1.01 | S. cerevisiae deletion strains, locus YNL307C, strain MCK1, stronger effect = lower value 0.985 | S. cerevisiae deletion strains, locus YNL322C, strain KRE1 (second series), stronger effect = lower value 0.962 | S. cerevisiae deletion strains, locus YNL322C, strain KRE1, stronger effect = lower value 0.996 | S. cerevisiae deletion strains, locus YNR049C, strain mso1, stronger effect = lower value 0.988 | S. cerevisiae deletion strains, locus YNR052C, strain pop2, stronger effect = lower value 0.992 | S. cerevisiae deletion strains, locus YOL006C, strain TOP1, stronger effect = lower value 1.08 | S. cerevisiae deletion strains, locus YOL012C, strain htz1 0.761 | S. cerevisiae deletion strains, locus YOL147C, strain pex11, stronger effect = lower value 0.997 | S. cerevisiae deletion strains, locus YOR001W, strain rrp6, stronger effect = lower value 0.951 | S. cerevisiae deletion strains, locus YOR061W, strain CKA2, stronger effect = lower value 0.997 | S. cerevisiae deletion strains, locus YOR069W, strain VPS5, stronger effect = lower value 0.993 | S. cerevisiae deletion strains, locus YOR070C, strain gyp1, stronger effect = lower value 0.999 | S. cerevisiae deletion strains, locus YOR080W, strain dia2, stronger effect = lower value 0.97 | S. cerevisiae deletion strains, locus YOR083W, strain WHI5, stronger effect = lower value 1.02 | S. cerevisiae deletion strains, locus YOR106W, strain vam3, stronger effect = lower value 0.995 | S. cerevisiae deletion strains, locus YOR136W, strain idh2, stronger effect = lower value 0.974 | S. cerevisiae deletion strains, locus YOR144C, strain elg1, stronger effect = lower value 0.993 | S. cerevisiae deletion strains, locus YOR184W, strain ser1, stronger effect = lower value 1.01 | S. cerevisiae deletion strains, locus YOR231W, strain MKK1, stronger effect = lower value 0.987 | S. cerevisiae deletion strains, locus YOR265W, strain rbl2, stronger effect = lower value 0.99 | S. cerevisiae deletion strains, locus YOR270C, strain vph1, stronger effect = lower value 0.974 | S. cerevisiae deletion strains, locus YOR290C, strain snf2, stronger effect = lower value 0.991 | S. cerevisiae deletion strains, locus YOR316C, strain cot1, stronger effect = lower value 0.987 | S. cerevisiae deletion strains, locus YPL051W, strain arl3, stronger effect = lower value 0.984 | S. cerevisiae deletion strains, locus YPL078C, strain atp4, stronger effect = lower value 1 | S. cerevisiae deletion strains, locus YPL106C, strain sse1, stronger effect = lower value 0.996 | S. cerevisiae deletion strains, locus YPL240C, strain hsp82, stronger effect = lower value 0.986 | S. cerevisiae deletion strains, locus YPL241C, strain CIN2, stronger effect = lower value 1 | S. cerevisiae deletion strains, locus YPL256C, strain CLN2, stronger effect = lower value 0.988 | S. cerevisiae deletion strains, locus YPR119W, strain clb2, stronger effect = lower value 0.986 | S. cerevisiae deletion strains, locus YPR141C, strain kar3, stronger effect = lower value 0.985 | S. cerevisiae deletion strains, locus YPR163C, strain tif3, stronger effect = lower value 0.986 | S. cerevisiae deletion strains, locus YPR167C, strain met16, stronger effect = lower value 0.999 | S. cerevisiae deletion strains, strain wtn01, stronger effect = lower value 0.96 | S. cerevisiae strains, strain wild type, stronger effect = lower value 1
